Records with an inconclusive call do not appear. Values without a mark were called inactive. Calls of active or inactive are those of the source. Calls come from the whole dose curve; as a rule, active = well fitted curve in the direction sought with a large enough effect in the repeat runs; inconclusive = weak or mixed curves; inactive = no such curve, though single readings can be large; an effect the other way counts as inactive or inconclusive.

The text below walks through data of PubChem BioAssay (Tox21).
% is set by controls: 0 for no effect and ±100 for the full control effect.

Androgen receptor (Homo sapiens), sequence (P10275 whole entry, looked up): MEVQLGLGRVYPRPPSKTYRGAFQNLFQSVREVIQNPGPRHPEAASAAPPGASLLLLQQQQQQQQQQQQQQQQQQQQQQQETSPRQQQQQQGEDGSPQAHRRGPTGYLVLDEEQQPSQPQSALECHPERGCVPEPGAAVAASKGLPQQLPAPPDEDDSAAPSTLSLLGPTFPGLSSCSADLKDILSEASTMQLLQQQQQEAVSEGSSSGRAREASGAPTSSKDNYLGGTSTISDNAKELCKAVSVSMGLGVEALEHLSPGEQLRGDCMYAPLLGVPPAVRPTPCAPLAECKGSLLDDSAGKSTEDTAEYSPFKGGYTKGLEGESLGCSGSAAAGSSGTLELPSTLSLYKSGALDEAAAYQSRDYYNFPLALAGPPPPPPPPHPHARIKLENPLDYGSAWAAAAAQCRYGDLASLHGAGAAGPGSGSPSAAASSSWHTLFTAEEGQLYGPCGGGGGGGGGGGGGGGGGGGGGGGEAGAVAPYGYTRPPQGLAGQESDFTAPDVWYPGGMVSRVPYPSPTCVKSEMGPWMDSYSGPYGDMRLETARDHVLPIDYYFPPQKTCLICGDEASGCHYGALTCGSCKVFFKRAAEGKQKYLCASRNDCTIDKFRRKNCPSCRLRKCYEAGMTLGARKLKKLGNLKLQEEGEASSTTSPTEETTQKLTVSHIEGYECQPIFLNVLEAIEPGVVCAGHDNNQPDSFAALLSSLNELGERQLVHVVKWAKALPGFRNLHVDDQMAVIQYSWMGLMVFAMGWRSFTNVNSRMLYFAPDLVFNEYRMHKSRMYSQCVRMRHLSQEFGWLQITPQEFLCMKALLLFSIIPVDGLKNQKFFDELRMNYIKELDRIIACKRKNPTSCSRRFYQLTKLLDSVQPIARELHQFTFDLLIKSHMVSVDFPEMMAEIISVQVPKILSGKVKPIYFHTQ

One test addresses Androgen receptor (Homo sapiens) (UniProt P10275). Put plainly: qHTS assay to identify small molecule antagonists of the androgen receptor (AR) signaling pathway using the MDA cell line (AID 743042; note: nearly all actives have a fitted effect of over 55% in size). Particulars: MDA-kb2 AR-luc, MMTV luciferase, R1881 antagonist, 16 h; series mostly up to 70.3 µM; activity change, negative = inhibition: at the top concentration. In a few lines:
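Antagonist mode: compounds plus R1881 agonist added to MDA-kb2 AR-luc cells, incubated 16 h at 37C. Luciferase reporter luminescence quantified, with multiplexed CellTiter-Fluor readout for cell viability.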
On to `O=C(O)c1ccccc1C(=O)OCc1ccccc1`, for which the “activity change, negative = inhibition” value was 65.8%.
The same measure, in the same setting: the same measure for `O=C(O)c1ccccc1C(=O)Nc1ccc(S(=O)(=O)Nc2nccs2)cc1`: -0.485%; for `CCCOCCOCCOCCO`: -17.7%.
On the same count and under the same terms, the same measure for `COc1ccc(/C=N/NC(=O)c2ccncc2)cc1OC`: 6.48%; for `Cn1c(=O)c2c(ncn2CC2OCCO2)n(C)c1=O`: 6.62%.
Turning to `Nc1ccc(S(=O)(=O)Nc2ccccn2)cc1`, the “activity change, negative = inhibition” value is -6.98% [at 32.5 µM].
On the same count and under the same terms, in the case of `COCC(=O)Nc1c(I)c(C(=O)NCC(O)CO)c(I)c(C(=O)N(C)CC(O)CO)c1I` (stereo not given) it was -2.64% [at 32.5 µM]; in that of `OC(CCN1CCCCC1)(c1ccccc1)c1ccccc1`, 2.6%.

System in a further test: not listed separately
Put plainly: qHTS assay to identify small molecule antagonists of the thyroid receptor (TR) signaling pathway - cell viability counter screen (AID 743064). Note: nearly all actives have a fitted effect of over 50% in size. Note: potency is the fitted concentration of half-maximal effect. Particulars: GH3.TRE-Luc viability, CellTiter-Fluor, 24 h; series mostly up to 70.3 µM; activity change, negative = cytotoxic: at the top concentration. Summed up: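 GH3.TRE-Luc cells, 4 h pre-plating; cpd + T3 1 nM final; 37 °C 23.5 h; CellTiter-Fluor 30 min; fluorescence read.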
A general note: Quantitative high-throughput screening tests each substance at several concentrations.
With `O=C(O)c1ccccc1C(=O)OCc1ccccc1`, the “activity change, negative = cytotoxic” value is -4.88%.
In the case of `Cc1ccc2c(c1)c1c3n2CCNC3CCC1` (stereo not given), the Potency is 11.9 µM (active).
Consider `C[C@H](CCC(=O)O)[C@H]1CC[C@H]2[C@@H]3[C@H](O)C[C@@H]4C[C@H](O)CC[C@]4(C)[C@H]3C[C@H](O)[C@]12C`, for which the “activity change, negative = cytotoxic” value was -1.68%.
Same read-out and setting: in the case of `CC(CC(=O)O)CC(C)(C)C` (stereo not given) it was 6.81%; in that of `CCCOCCOCCOCCO`, 8.1%.
Consider `COc1ccc(/C=N/NC(=O)c2ccncc2)cc1OC`, for which the “activity change, negative = cytotoxic” value is 0.711%.
On the same count and under the same terms, in the case of `C1=C\CC/C=C\CC/1` it was -0.399% [at 95 µM].
Take `O=C(O)/C=C/c1ccccc1`: the Potency entry is “inactive”.
For `Cn1c(=O)c2c(ncn2CC2OCCO2)n(C)c1=O`, the “activity change, negative = cytotoxic” value was -0.557%.
On the same count and under the same terms, in the case of `O=S(=O)(O)CCO` it was 2.49% [at 95 µM].
As to `CCN(CCC#N)c1ccccc1`, the “activity change, negative = cytotoxic” value was -0.338%.
In the case of `CC(=O)OCCCc1ccccc1`, the “activity change, negative = cytotoxic” value is 0.57%.
Turning to `CCCCCC(=O)OCC`, the “activity change, negative = cytotoxic” value was 0.899%.
As for `COCC(=O)Nc1c(I)c(C(=O)NCC(O)CO)c(I)c(C(=O)N(C)CC(O)CO)c1I` (stereo not given), the “activity change, negative = cytotoxic” value is -0.154% [at 32.5 µM].
On the same count and under the same terms, the same measure for `CCCCCCCCCOCC1CO1` (stereo not given): -0.0199% [at 95 µM]; for `O=C1NC2NC(=O)NC2N1` (stereo not given): 4.22%.
Regarding `COc1cc2c3cc1Oc1cc(ccc1O)C[C@@H]1c4c(cc(OC)c(O)c4Oc4ccc(cc4)C[C@@H]3N(C)CC2)CC[N+]1(C)C`, the “activity change, negative = cytotoxic” value is 22.4%.
For the molecule `O=C(O)C(=O)Nc1cccc(-c2nn[nH]n2)c1`, the “activity change, negative = cytotoxic” value is 17.3%.
In the case of `COCCOCCOCCOC`, the “activity change, negative = cytotoxic” value was 9.04%.
Still for that read-out and setting: in the case of `CN(C)CCOCCN(C)CCO` it was 1.38%.
Same read-out and setting: in the case of `CCc1nccnc1C` it was 1.86%; in that of `SCCSCCS`, 0.808%.
On to `C=C(C)C(=O)OCCCCCCOC(=O)C(=C)C`, for which the “activity change, negative = cytotoxic” value is 0.384%.
Take `CC(=O)c1ccc(OCC(=O)N2CCCCC2)cc1`: the “activity change, negative = cytotoxic” value was 2.12%.
The same measure, in the same setting: in the case of `Nc1cc(Cl)cc(S(=O)(=O)O)c1O` it was -0.94% [at 95 µM].
For `Cc1ccccc1C(=O)N1CC/C(=N\OS(=O)(=O)O)c2ccc(Cl)cc21`, the “activity change, negative = cytotoxic” value was -0.241%.
For the molecule `CCCCCCCC/C=C\CCCCCCCC(=O)OC[C@@H](O)[C@H]1OC[C@H](O)[C@H]1O`, the Potency result was “inactive”.
As for `CCCCC(=O)N(C)C`, the “activity change, negative = cytotoxic” value was -1.47%.
The same measure, in the same setting: in the case of `CN(C)CCCNCCC#N` it was -0.165%; in that of `C=COCCOCCOC=C`, 9.27%; in that of `Cc1ccc(S(=O)(=O)NC(=O)NC2CCCCCCC2)cc1`, 9.83%.
On the same count and under the same terms, in the case of `C[N+](C)(C)CC(O)CCl` (stereo not given) it was -6.78% [at 95 µM].
